According to paper PMC7862700, “An all-to-all approach to the identification of sequence-specific readers for epigenetic DNA modifications on cytosine”:

Legend:
Test in all cases: DAPPL (digital affinity profiling via proximity ligation, sequencing); 10 mM Tris-HCl pH 7.5, 50 mM NaCl, 1 mM DTT, 4% glycerol, room temperature, 30 min; GST-TFs on glutathione beads, 16-mer random dsDNA library, 0.1% formaldehyde crosslink after washing; high values mean tight binding
Conditions in all cases: protein: recombinant; tags: N-terminal GST; dsDNA, one strand shown
FLI1 = target: T1, FLI1 (Homo sapiens, UniProt Q01543 1-452)
T1 sequence: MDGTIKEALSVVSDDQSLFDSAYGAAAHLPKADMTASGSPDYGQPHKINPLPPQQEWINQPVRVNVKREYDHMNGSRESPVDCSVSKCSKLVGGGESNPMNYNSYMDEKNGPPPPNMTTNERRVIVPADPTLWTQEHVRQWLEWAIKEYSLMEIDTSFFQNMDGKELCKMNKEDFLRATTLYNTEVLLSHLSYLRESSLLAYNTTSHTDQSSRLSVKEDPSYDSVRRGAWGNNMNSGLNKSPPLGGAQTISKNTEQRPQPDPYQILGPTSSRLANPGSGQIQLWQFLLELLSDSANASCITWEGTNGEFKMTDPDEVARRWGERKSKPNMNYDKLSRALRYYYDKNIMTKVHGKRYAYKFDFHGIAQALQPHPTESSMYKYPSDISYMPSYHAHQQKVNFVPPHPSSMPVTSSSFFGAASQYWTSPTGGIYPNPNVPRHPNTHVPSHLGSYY
In short: (§1)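 GST fusions of human transcription factors were expressed in yeast and captured with glutathione beads. Once given DNA barcodes and pooled alongside a tag-only sample, they were incubated for 30 min at room temperature with 200 nmole of a random double-stranded 16-mer DNA library in Tris/NaCl/DTT/glycerol buffer, then washed, crosslinked (0.1% formaldehyde), proximity-ligated, PCR-amplified and sequenced on an Illumina NextSeq500. The binding signal of each hexamer is its read frequency for a factor divided by its frequency for the tag-only sample.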

ELK1 = target: T2, ELK1 (Homo sapiens, UniProt P19419 1-428)
T2 sequence: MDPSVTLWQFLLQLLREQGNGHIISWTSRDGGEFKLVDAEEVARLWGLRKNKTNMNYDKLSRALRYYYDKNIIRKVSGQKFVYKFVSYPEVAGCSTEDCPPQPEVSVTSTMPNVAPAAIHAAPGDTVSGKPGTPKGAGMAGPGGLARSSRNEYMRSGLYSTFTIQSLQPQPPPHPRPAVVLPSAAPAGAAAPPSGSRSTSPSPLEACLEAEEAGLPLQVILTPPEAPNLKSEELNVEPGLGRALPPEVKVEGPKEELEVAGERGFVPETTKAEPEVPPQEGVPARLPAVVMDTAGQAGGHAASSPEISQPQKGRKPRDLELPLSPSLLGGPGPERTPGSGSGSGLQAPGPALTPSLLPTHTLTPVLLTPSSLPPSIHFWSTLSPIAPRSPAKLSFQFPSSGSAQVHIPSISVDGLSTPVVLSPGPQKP
In short: as §1

GABPA = target: T3, GABPA (Homo sapiens, UniProt Q06546 1-454)
T3 sequence: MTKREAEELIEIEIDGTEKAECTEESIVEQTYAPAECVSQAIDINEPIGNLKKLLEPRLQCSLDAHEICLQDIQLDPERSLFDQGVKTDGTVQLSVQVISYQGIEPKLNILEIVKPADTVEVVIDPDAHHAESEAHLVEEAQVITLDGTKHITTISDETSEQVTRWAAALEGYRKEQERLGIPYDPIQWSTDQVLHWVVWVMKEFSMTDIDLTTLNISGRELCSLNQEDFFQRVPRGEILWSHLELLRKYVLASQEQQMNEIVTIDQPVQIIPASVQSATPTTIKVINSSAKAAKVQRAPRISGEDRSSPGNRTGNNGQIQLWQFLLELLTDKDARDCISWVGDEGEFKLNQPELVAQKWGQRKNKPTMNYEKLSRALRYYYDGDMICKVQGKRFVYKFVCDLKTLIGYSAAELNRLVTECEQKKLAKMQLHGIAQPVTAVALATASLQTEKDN
In short: as §1

ERG = target: T4, ERG (Homo sapiens, UniProt P11308 1-479)
T4 sequence: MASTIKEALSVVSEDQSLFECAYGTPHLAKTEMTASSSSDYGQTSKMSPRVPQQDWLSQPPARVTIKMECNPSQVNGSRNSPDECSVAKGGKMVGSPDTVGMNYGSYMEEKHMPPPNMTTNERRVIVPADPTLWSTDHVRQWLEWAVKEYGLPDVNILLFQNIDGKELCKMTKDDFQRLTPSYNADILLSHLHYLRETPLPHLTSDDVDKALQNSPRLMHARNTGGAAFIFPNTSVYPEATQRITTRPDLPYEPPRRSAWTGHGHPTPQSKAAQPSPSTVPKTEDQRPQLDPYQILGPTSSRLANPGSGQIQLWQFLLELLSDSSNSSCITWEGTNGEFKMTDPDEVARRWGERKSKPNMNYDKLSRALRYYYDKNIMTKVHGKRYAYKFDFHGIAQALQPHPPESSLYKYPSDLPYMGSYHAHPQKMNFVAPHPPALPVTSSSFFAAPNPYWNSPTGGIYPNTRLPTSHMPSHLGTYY
In short: as §1

ELF1 = ELF1 (Homo sapiens, UniProt P32519 1-619)
In short: as §1

SPIB = SPIB (Homo sapiens, UniProt Q01892 1-262)
In short: as §1

ELK3 = target: T5, ELK3 (Homo sapiens, UniProt P41970 1-407)
T5 sequence: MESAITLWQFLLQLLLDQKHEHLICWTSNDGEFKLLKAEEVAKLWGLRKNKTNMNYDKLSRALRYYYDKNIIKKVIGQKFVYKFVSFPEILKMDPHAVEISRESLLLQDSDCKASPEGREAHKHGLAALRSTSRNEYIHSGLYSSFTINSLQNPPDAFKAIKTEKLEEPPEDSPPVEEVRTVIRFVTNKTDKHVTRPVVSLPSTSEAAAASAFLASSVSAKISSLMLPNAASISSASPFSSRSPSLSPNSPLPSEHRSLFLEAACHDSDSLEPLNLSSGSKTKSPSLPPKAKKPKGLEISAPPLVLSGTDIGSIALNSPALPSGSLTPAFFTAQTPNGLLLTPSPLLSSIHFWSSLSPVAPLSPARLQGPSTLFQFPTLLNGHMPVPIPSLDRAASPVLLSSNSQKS
In short: as §1

ETV5 = ETV5 (Homo sapiens, UniProt P41161 1-510)
In short: as §1

SPIC = target: T6, SPIC (Homo sapiens, UniProt Q8N5J4 1-248)
T6 sequence: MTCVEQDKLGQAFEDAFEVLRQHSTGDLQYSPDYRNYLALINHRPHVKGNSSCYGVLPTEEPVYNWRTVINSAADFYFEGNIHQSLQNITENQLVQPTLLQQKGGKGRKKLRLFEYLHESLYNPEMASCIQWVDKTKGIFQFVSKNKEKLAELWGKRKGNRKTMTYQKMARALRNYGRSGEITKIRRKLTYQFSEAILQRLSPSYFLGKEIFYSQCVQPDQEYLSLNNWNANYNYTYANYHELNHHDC
In short: as §1

ETV1 = ETV1 (Homo sapiens, UniProt P50549 1-477)
In short: as §1

ERF = target: T7, ERF (Homo sapiens, UniProt P50548 1-548)
T7 sequence: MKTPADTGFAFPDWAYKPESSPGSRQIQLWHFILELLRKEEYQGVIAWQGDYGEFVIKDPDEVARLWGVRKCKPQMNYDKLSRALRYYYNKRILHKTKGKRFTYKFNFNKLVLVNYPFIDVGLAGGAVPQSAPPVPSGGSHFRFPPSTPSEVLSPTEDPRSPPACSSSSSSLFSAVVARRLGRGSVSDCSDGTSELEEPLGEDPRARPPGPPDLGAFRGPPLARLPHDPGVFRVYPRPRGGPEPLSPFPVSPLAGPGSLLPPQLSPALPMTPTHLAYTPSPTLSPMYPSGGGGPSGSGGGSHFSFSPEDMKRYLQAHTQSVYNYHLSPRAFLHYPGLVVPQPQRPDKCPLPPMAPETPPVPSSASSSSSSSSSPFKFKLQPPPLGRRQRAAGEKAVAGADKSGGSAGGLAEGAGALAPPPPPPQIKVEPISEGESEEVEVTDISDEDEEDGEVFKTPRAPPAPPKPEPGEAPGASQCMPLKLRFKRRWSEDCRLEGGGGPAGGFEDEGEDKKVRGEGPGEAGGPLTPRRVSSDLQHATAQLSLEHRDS
In short: as §1

ETS2 = target: T8, ETS2 (Homo sapiens, UniProt P15036 1-469)
T8 sequence: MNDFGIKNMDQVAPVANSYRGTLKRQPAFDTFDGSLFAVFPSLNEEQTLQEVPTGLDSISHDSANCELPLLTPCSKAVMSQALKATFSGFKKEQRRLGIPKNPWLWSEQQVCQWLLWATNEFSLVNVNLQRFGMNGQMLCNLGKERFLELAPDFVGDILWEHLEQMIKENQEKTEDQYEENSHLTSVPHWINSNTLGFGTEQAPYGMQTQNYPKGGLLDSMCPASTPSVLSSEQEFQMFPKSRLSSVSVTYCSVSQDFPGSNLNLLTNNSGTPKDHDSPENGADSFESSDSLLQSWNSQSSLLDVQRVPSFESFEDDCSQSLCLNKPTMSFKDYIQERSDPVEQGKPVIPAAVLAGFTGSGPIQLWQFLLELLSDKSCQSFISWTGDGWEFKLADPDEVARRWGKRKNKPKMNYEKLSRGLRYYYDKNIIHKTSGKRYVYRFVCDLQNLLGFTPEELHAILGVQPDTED
In short: as §1

EHF = target: T9, EHF (Homo sapiens, UniProt Q9NZC4 1-300)
T9 sequence: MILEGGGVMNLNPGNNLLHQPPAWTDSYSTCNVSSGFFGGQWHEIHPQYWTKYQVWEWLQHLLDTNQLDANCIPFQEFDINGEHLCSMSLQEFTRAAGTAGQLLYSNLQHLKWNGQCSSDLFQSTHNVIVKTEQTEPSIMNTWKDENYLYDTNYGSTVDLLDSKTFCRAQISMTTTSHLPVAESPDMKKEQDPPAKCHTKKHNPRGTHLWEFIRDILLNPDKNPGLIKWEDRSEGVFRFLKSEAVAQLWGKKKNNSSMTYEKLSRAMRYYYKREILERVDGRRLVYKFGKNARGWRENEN
In short: as §1

FEV = target: T10, FEV (Homo sapiens, UniProt Q99581 1-238)
T10 sequence: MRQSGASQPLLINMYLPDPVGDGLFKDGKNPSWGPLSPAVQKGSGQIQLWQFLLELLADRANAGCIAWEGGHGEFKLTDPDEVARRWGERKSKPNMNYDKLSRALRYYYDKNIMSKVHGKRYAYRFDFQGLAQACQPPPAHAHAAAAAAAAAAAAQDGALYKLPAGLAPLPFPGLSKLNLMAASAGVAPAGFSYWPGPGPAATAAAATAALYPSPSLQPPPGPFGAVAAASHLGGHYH
In short: as §1

ETV3L = target: T11, ETV3L (Homo sapiens, UniProt Q6ZN32 1-361)
T11 sequence: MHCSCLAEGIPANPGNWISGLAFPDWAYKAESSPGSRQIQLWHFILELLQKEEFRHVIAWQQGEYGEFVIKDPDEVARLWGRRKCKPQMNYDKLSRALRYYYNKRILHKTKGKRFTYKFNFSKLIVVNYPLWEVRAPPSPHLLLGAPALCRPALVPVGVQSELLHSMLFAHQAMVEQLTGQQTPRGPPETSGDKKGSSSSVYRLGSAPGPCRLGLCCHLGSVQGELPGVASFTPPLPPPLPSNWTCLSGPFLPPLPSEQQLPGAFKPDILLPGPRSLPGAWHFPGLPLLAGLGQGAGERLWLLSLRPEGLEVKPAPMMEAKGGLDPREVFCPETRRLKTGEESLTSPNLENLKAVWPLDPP
In short: as §1

ELF5 = target: T12, ELF5 (Homo sapiens, UniProt Q9UKW6-2 1-255)
T12 sequence: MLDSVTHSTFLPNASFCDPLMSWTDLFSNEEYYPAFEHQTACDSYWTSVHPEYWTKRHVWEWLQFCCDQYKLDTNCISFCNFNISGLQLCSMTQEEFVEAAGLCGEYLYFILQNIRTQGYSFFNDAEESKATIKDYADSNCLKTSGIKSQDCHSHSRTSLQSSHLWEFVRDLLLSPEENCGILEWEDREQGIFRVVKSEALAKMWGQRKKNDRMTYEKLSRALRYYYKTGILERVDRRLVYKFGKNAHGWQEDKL
In short: as §1

ETV3 = target: T13, ETV3 (Homo sapiens, UniProt P41162-2 1-143)
T13 sequence: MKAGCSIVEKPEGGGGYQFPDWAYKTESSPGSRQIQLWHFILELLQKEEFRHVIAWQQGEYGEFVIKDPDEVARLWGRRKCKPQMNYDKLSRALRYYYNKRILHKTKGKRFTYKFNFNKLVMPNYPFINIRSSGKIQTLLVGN
In short: as §1

ETV6 = ETV6 (Homo sapiens, UniProt P41212 1-452)
In short: as §1

Sequence of SPIB (Q01892 whole entry): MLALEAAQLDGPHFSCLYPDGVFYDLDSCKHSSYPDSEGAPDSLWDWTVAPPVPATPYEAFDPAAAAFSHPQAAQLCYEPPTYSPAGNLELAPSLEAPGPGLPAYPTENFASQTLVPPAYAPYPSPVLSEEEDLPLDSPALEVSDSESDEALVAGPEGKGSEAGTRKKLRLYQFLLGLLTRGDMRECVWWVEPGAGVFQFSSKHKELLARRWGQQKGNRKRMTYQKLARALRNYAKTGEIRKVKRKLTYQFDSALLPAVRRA
Sequence of ETV5 (P41161 whole entry): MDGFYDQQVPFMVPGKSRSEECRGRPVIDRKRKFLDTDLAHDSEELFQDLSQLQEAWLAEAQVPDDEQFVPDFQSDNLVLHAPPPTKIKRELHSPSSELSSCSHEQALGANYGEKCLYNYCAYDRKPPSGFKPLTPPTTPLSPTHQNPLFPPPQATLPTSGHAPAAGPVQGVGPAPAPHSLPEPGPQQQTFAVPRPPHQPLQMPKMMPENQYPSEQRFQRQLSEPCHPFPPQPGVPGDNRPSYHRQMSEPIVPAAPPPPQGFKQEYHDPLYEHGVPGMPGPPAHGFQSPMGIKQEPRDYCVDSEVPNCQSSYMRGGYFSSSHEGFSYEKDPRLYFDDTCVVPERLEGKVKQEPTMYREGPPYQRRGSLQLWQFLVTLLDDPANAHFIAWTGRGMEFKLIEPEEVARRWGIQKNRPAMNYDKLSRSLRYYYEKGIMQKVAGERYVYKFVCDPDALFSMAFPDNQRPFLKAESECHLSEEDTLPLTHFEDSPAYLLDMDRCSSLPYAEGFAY
Sequence of ETV1 (P50549 whole entry): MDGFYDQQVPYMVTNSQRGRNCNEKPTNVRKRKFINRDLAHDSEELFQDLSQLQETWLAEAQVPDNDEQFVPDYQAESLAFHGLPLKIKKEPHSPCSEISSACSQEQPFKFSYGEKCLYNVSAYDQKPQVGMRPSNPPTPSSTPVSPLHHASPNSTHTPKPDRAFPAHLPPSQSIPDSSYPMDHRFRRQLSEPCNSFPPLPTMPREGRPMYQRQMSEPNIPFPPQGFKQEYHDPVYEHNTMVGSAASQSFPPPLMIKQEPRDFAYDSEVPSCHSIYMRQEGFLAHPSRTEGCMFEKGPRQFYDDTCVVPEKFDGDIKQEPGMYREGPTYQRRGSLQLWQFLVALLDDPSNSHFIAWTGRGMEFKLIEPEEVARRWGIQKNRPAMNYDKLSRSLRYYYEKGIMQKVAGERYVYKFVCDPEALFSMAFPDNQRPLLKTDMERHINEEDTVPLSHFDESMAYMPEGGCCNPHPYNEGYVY
Sequence of ETV6 (P41212 whole entry): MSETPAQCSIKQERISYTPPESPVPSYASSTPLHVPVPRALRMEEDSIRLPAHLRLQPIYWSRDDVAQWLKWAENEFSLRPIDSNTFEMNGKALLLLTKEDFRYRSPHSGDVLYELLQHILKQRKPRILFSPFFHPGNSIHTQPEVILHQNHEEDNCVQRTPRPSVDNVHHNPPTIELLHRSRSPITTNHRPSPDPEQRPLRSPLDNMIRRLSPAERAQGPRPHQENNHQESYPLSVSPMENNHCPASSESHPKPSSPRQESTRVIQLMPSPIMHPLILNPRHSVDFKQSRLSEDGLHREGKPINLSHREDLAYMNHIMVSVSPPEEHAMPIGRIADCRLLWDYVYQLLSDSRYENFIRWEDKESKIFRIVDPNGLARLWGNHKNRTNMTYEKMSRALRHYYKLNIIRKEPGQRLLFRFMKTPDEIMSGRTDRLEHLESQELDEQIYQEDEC
Sequence of ELF1 (P32519 whole entry): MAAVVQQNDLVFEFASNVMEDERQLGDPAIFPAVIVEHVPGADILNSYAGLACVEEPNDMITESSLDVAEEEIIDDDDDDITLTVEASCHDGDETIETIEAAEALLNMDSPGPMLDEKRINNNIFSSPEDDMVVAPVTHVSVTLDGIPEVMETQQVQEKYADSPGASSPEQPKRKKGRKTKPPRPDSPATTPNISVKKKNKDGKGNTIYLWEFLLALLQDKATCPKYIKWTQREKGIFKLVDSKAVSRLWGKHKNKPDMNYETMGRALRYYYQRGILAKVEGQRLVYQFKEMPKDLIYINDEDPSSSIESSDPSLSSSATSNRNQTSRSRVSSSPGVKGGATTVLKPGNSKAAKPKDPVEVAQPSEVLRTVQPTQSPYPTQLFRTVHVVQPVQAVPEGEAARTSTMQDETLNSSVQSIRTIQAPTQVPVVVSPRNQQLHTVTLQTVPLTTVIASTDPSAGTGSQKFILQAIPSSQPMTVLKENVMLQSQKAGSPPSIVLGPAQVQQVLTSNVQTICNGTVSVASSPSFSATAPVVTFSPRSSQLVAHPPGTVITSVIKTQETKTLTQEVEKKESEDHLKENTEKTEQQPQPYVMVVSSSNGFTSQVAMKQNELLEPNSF

Sequence	binding signal (FLI1)	binding signal (ELK1)	binding signal (GABPA)	binding signal (ERG)	binding signal (ELF1)	binding signal (SPIB)	binding signal (ELK3)	binding signal (ETV5)	binding signal (SPIC)	binding signal (ETV1)	binding signal (ERF)	binding signal (ETS2)	binding signal (EHF)	binding signal (FEV)	binding signal (ETV3L)	binding signal (ELF5)	binding signal (ETV3)	binding signal (ETV6)
TGGTGG	1.11 fold enrichment (6-mer frequency, TF over GST control)	1.01 fold enrichment (6-mer frequency, TF over GST control)	1.12 fold enrichment (6-mer frequency, TF over GST control)	1.1 fold enrichment (6-mer frequency, TF over GST control)	1.03 fold enrichment (6-mer frequency, TF over GST control)	1.05 fold enrichment (6-mer frequency, TF over GST control)	1.22 fold enrichment (6-mer frequency, TF over GST control)	1.03 fold enrichment (6-mer frequency, TF over GST control)	1.03 fold enrichment (6-mer frequency, TF over GST control)	1.04 fold enrichment (6-mer frequency, TF over GST control)	1.1 fold enrichment (6-mer frequency, TF over GST control)	1.08 fold enrichment (6-mer frequency, TF over GST control)	–	–	–	–	–	–
CCCGGT	1.01 fold enrichment (6-mer frequency, TF over GST control)	–	–	1.09 fold enrichment (6-mer frequency, TF over GST control)	–	1.01 fold enrichment (6-mer frequency, TF over GST control)	–	1.09 fold enrichment (6-mer frequency, TF over GST control)	1.07 fold enrichment (6-mer frequency, TF over GST control)	1.07 fold enrichment (6-mer frequency, TF over GST control)	–	1.04 fold enrichment (6-mer frequency, TF over GST control)	1.14 fold enrichment (6-mer frequency, TF over GST control)	1.04 fold enrichment (6-mer frequency, TF over GST control)	1.01 fold enrichment (6-mer frequency, TF over GST control)	1.05 fold enrichment (6-mer frequency, TF over GST control)	1.09 fold enrichment (6-mer frequency, TF over GST control)	1 fold enrichment (6-mer frequency, TF over GST control)
